Test results from PubChem BioAssay AID1490 (National Center for Advancing Translational Sciences (NCATS), 2009).
Several values for one entry are separate records, joined by “and”; a condition that tells them apart may be missing. Identical values can stand only once. In all, about 310,000 compounds went through this assay and about 11,000 (3.5%) were called active. Not shown: some 4% with an inconclusive outcome. Only a selection was taken, and actives are over-represented in it overall. Unmarked numbers belong to inactive results. Calls follow the shape of the dose curve; as a rule, active = well fitted inhibition curve with a large enough effect; inconclusive = small, poorly fitted or top-dose-only effect, or another doubt; inactive = no such curve, though single readings can be large or run the other way.
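Also: the enzyme is Sfp with the accession as filed and its product quenches rhodamine fluorescence.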
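For largest response in the series, negative = inhibition in this document: 0% = enzyme reaction without inhibitor and -100% = no enzyme wells.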
Potency is read from the fitted curve at half-maximal effect.

These compounds were tested against 4'-phosphopantetheinyl transferase ffp (Bacillus subtilis) (UniProt Q9F4F7) (assay: qHTS Assay for Inhibitors of Bacillus subtilis Sfp phosphopantetheinyl transferase (PPTase)). Details: Biochemical Sfp PPTase activity.
Outline: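 Step 1, compound plus 15 nM Sfp-PPTase, 15 min, room temperature. Step 2, add rhodamine-CoA (5 uM) and BHQ-2-YbbR (12.5 uM). Step 3, read 525/598 nm fluorescence at 0 and 30 min.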
`C/C(=N\NC(=O)c1cc(-c2ccc(O)cc2)nc2ccccc12)c1cccnc1` gave a largest response in the series, negative = inhibition of 0.726%.
`CCOCCOC(=O)C(C)Oc1ccc(Oc2ncc(C(F)(F)F)cc2Cl)cc1` (stereo unspecified) was tested, and the largest response in the series, negative = inhibition was -1.26%.
`COc1ccc(C(=O)CC(=O)C(=O)Nc2cc([N+](=O)[O-])ccc2OC)cc1` showed a largest response in the series, negative = inhibition of 1.31%.
Compound `C=CCNC(=S)N/N=C/c1ccc(C)s1` has a largest response in the series, negative = inhibition of 10%.
In the case of `CCc1ccc(CN(C)C(=O)C2CCC(=O)N(Cc3cccc(OC)c3)C2)nc1` (stereo unspecified), the largest response in the series, negative = inhibition is reported as 14.7%.
`COc1ccc(N(Cc2cc3ccc(C)cc3[nH]c2=O)S(=O)(=O)c2ccccc2)cc1` was tested, and the largest response in the series, negative = inhibition was 6.39%.
With `COc1ccc(CCCOC(Cn2ccnc2)c2ccc(OC)cc2)cc1` (stereo unspecified) the largest response in the series, negative = inhibition was 10.3% and -14.1%.
`COc1ccc(OC)c(CCNC(=O)c2nn(C)c3c2CS(=O)(=O)c2ccccc2-3)c1` showed a largest response in the series, negative = inhibition of 15.7%.
`COc1ccccc1NC(=O)CSc1nnc(-c2ccoc2C)n1CCc1ccccc1` gave a largest response in the series, negative = inhibition of -0.913%.
For `COc1cc(/C=C2/C(=O)ON=C2C)ccc1OCc1ccccc1F`, the Potency was 56.2 µM (active).
`COc1ccc(N2CCC(N3CCN(C)C(CCO)C3)CC2)cc1` (stereo unspecified) was tested, and the largest response in the series, negative = inhibition was -5.05%.
Work on `CC(C)[C@H](NC(=O)N1CCn2c1nc1ccccc12)C(=O)NCCc1ccccc1` yielded a largest response in the series, negative = inhibition of 3.48%.
Compound `NC(=O)CSc1nnc(NC(=O)c2ccc(Br)o2)s1` has a largest response in the series, negative = inhibition of 4.59%.
`COc1ccc(CCN2CC(C(=O)NCCN3CCNC3=O)CCC2=O)cc1` (stereo unspecified) was tested, and the largest response in the series, negative = inhibition was 19%.
`CCCC[C@H]1COCCS(=O)(=O)N1Cc1cccc(Cl)c1` was tested, and the largest response in the series, negative = inhibition was -5.24%.
With `Cn1c(Cc2cccs2)nnc1SCC(=O)Nc1ccccc1` the largest response in the series, negative = inhibition was 11.4%.
In the case of `Cc1cc(-c2ccc(S(=O)(=O)N3CCN(c4cccc(C(F)(F)F)c4)CC3)s2)on1`, the largest response in the series, negative = inhibition is reported as 8.41%.
For `Cc1ccc(-c2nn(-c3ccccc3)cc2/C=C2\SC(=S)N(CCCCCC(=O)O)C2=O)o1`, the Potency was 39.8 µM (active).
Work on `CCCCN1C(=O)C(C)=C(C)C1OCCc1ccc(OC)c(OC)c1` (stereo unspecified) yielded a largest response in the series, negative = inhibition of 14%.
For `CNC(=O)c1c(NC(NC(=O)c2ccco2)C(=O)c2ccc(Cl)cc2)sc2c1CCCC2` (stereo unspecified), the Potency was 25.1 µM (active).
With `CCOC(=O)c1c(C)[nH]c(=S)c(C#N)c1-c1ccccc1` the Potency was 79.4 µM (active).
With `COc1ccc(C2=NS(=O)(=O)N(C)C(C(=O)N3CCCCC3)=C2)cc1` the largest response in the series, negative = inhibition was 1.59%.
In the case of `Fc1cccc(Cl)c1CSc1ccc(-c2ccco2)nn1`, the Potency is reported as 39.8 µM (active).
For `COc1ccc(-c2cc(=O)oc3cc(OCC(=O)N[C@@H](Cc4c[nH]c5ccccc45)C(=O)O)ccc23)cc1`, the largest response in the series, negative = inhibition was -17.5%.
`COc1ccccc1C(=O)NC(=S)Nc1ccccc1N1CCCCC1` showed a largest response in the series, negative = inhibition of 5.21%.
`CCN(CC)CCCCn1c(-c2ccccc2)nc2c(N3CCOCC3)nc(C)nc21` was tested, and the largest response in the series, negative = inhibition was 39.5%.
